molecular target: NT-3 growth factor receptor (Homo sapiens) (UniProt Q16288); settings: at 0.1 µM
Sequence (Q16288 32-839 limits assumed): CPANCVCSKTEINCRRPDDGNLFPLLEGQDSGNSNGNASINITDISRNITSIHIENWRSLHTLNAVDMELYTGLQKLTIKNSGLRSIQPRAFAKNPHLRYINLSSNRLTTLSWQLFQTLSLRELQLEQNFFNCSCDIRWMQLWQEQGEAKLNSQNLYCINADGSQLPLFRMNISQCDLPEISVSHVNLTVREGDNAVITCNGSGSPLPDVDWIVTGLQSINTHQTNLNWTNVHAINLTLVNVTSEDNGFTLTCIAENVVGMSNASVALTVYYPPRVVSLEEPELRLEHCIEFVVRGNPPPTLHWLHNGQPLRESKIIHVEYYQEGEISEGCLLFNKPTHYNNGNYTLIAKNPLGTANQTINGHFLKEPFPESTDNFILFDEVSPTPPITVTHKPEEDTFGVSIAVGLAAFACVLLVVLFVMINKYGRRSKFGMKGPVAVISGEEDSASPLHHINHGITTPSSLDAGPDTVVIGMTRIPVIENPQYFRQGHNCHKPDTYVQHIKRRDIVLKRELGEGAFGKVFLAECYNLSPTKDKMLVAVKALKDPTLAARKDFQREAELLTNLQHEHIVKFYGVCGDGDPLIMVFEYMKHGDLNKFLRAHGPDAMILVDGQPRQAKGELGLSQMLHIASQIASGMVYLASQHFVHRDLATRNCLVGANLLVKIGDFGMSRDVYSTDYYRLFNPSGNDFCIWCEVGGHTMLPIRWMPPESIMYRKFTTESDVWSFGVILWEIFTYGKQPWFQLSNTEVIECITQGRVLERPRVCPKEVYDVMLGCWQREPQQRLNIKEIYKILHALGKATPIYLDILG

Structure (SMILES) | inhibition
O=C1Nc2ccc(I)cc2C1=Cc1cc(Br)c(O)c(Br)c1 | 1.67%
CCS(=O)(=O)c1ccc(OC)c(Nc2ncc(-c3cccc(-c4ccccc4F)c3)o2)c1 | 7.3%
COc1ccc(-c2ccc3c(NC(=O)C4CC4)n[nH]c3n2)cc1 | -0.49%
CCc1ccc(Oc2nccc(-c3c(-c4ccc(F)cc4)ncn3C3CCNCC3)n2)cc1 | 1.82%
NCc1ccc(-n2c(-c3nonc3N)nc3cnccc32)cc1 | 3.14%
CN1CCN(CCCNc2nc3ccc(Oc4ccc(NC(=O)Nc5cc(C(F)(F)F)ccc5F)cc4)cc3[nH]2)CC1 | 4.05%
NS(=O)(=O)c1ccc(Nc2cc(-c3ccc(O)c(F)c3)n[nH]2)cc1 | 10.5%
NS(=O)(=O)c1ccc(N/N=C2\C(=O)Nc3ccc(-c4cnco4)cc32)cc1 | 13.3%
CCc1cccc(CC)c1/C=C/c1cncc(C(=O)NC)c1 | 1.36%
FC(F)(F)c1cccc(Nc2nccc(-c3cnn4nc(-c5ccccc5)ccc34)n2)c1 | -0.78%
COc1ccc2cc(-c3c(-c4ccncc4)nc(-c4ccc([S+](C)[O-])cc4C)n3C)ccc2c1 (stereo not drawn) | -0.79%
CCS(=O)(=O)c1ccc(OC)c(Nc2ncc(-c3ccccc3Cl)o2)c1 | 3.33%
C[C@@H](Oc1cc(-n2cnc3ccc(OCC4CCN(C)CC4)cc32)sc1C(N)=O)c1ccccc1Cl | 4.35%
C[C@@H](Oc1cc(-n2cnc3ccc(OC4CCN(C)CC4)cc32)sc1C(N)=O)c1ccccc1Cl | 2.56%
CCN(CC)Cc1ccc(Nc2nccc(-c3cnn4ncccc34)n2)cc1 | 2.83%
Fc1ccc(-c2ncn(CCCN3CCOCC3)c2-c2ccncc2)cc1 | -0.42%
Fc1ccc(-c2nc3n(c2-c2ccncc2)CCS3)cc1 | 2.96%

Structure (SMILES) | inhibition
Fc1ccc(-c2ncn(C3CCNCC3)c2-c2ccnc(Oc3ccc4c(c3)OCO4)n2)cc1 | 4.02%
Fc1ccc(-c2c(-c3ccncc3)nc3n2CCS3)cc1 | 3.54%
O=C(Nc1n[nH]c2nc(-c3ccc(O)cc3)c(Br)cc12)C1CC1 | 5.79%
CN(C)CCOc1ccc(-c2cc(-c3ccc4c(c3)CCC4=NO)c(-c3ccncc3)o2)cc1 | 0.94%
COc1ccc(C2=C(N3CCc4ccccc43)C(=O)NC2=O)cc1 | 3.23%
CN(c1ccc(NC(=O)Nc2c(Cl)cccc2Cl)cc1)c1ccnc(Nc2cccc(CS(C)(=O)=O)c2)n1 | 31.7%
Cc1ccc(C(=O)NC2CCC2)cc1-c1ccc(C(=O)NCC2CC2)cc1 | 2.08%
COc1cccc(-n2cnc3c(N/N=C/c4ccncc4)ncnc32)c1 | 0.58%
Cc1ccc(C(=O)NC(C)C)cc1-c1ccc(C(=O)NCC2CC2)cc1 | 0.1%
NC(=O)Cc1ccccc1Oc1nccc(-c2c(-c3ccc(F)cc3)ncn2C2CCNCC2)n1 | 0.22%
O=C1Nc2ccccc2/C1=C/Nc1ccc(-n2cncn2)cc1 | 12.5%
c1ccc(Oc2ccc(Nc3ncc(-c4ccccc4)o3)cc2)cc1 | 0.46%
COc1cc2ncn(-c3cc(OCc4ccccc4C(F)(F)F)c(C(C)=O)s3)c2cc1OC | 0.64%
COc1ccc2ncn(-c3cc(O[C@H](C)c4ccccc4Cl)c(C(N)=O)s3)c2c1 | 4.36%
CCc1nccc2c1nc(-c1nonc1N)n2CC | 0.15%
CN(C)c1ccc2c(c1)/C(=C/Nc1ccc(S(N)(=O)=O)cc1)C(=O)N2 | 21%
COc1cc2ncn(-c3cc(OCc4cccs4)c(C(N)=O)s3)c2cc1OC | 6.48%

molecular target: NT-3 growth factor receptor (Homo sapiens) (UniProt Q16288); settings: at 1 µM

Structure (SMILES) | inhibition
O=C1Nc2ccc(I)cc2C1=Cc1cc(Br)c(O)c(Br)c1 | 6.01%
CCS(=O)(=O)c1ccc(OC)c(Nc2ncc(-c3cccc(-c4ccccc4F)c3)o2)c1 | 39.5%
COc1ccc(-c2ccc3c(NC(=O)C4CC4)n[nH]c3n2)cc1 | 5.04%
CCc1ccc(Oc2nccc(-c3c(-c4ccc(F)cc4)ncn3C3CCNCC3)n2)cc1 | 3.29%
NCc1ccc(-n2c(-c3nonc3N)nc3cnccc32)cc1 | 2.31%
CN1CCN(CCCNc2nc3ccc(Oc4ccc(NC(=O)Nc5cc(C(F)(F)F)ccc5F)cc4)cc3[nH]2)CC1 | 17.4%
NS(=O)(=O)c1ccc(Nc2cc(-c3ccc(O)c(F)c3)n[nH]2)cc1 | 47.7%
NS(=O)(=O)c1ccc(N/N=C2\C(=O)Nc3ccc(-c4cnco4)cc32)cc1 | 51.9%
CCc1cccc(CC)c1/C=C/c1cncc(C(=O)NC)c1 | 3.49%
FC(F)(F)c1cccc(Nc2nccc(-c3cnn4nc(-c5ccccc5)ccc34)n2)c1 | 3.9%
COc1ccc2cc(-c3c(-c4ccncc4)nc(-c4ccc([S+](C)[O-])cc4C)n3C)ccc2c1 (stereo not drawn) | 1.56%
CCS(=O)(=O)c1ccc(OC)c(Nc2ncc(-c3ccccc3Cl)o2)c1 | 12.5%
C[C@@H](Oc1cc(-n2cnc3ccc(OCC4CCN(C)CC4)cc32)sc1C(N)=O)c1ccccc1Cl | 10.4%
C[C@@H](Oc1cc(-n2cnc3ccc(OC4CCN(C)CC4)cc32)sc1C(N)=O)c1ccccc1Cl | 9.09%
CCN(CC)Cc1ccc(Nc2nccc(-c3cnn4ncccc34)n2)cc1 | 5.86%
Fc1ccc(-c2ncn(CCCN3CCOCC3)c2-c2ccncc2)cc1 | -2.77%
Fc1ccc(-c2nc3n(c2-c2ccncc2)CCS3)cc1 | 3.11%

Structure (SMILES) | inhibition
Fc1ccc(-c2ncn(C3CCNCC3)c2-c2ccnc(Oc3ccc4c(c3)OCO4)n2)cc1 | 7.26%
Fc1ccc(-c2c(-c3ccncc3)nc3n2CCS3)cc1 | 1.8%
O=C(Nc1n[nH]c2nc(-c3ccc(O)cc3)c(Br)cc12)C1CC1 | 16.4%
CN(C)CCOc1ccc(-c2cc(-c3ccc4c(c3)CCC4=NO)c(-c3ccncc3)o2)cc1 | -0.98%
COc1ccc(C2=C(N3CCc4ccccc43)C(=O)NC2=O)cc1 | 3.14%
CN(c1ccc(NC(=O)Nc2c(Cl)cccc2Cl)cc1)c1ccnc(Nc2cccc(CS(C)(=O)=O)c2)n1 | 88.6%
Cc1ccc(C(=O)NC2CCC2)cc1-c1ccc(C(=O)NCC2CC2)cc1 | 1.92%
COc1cccc(-n2cnc3c(N/N=C/c4ccncc4)ncnc32)c1 | 9.77%
Cc1ccc(C(=O)NC(C)C)cc1-c1ccc(C(=O)NCC2CC2)cc1 | 1.79%
NC(=O)Cc1ccccc1Oc1nccc(-c2c(-c3ccc(F)cc3)ncn2C2CCNCC2)n1 | 0.96%
O=C1Nc2ccccc2/C1=C/Nc1ccc(-n2cncn2)cc1 | 58.4%
c1ccc(Oc2ccc(Nc3ncc(-c4ccccc4)o3)cc2)cc1 | 1.12%
COc1cc2ncn(-c3cc(OCc4ccccc4C(F)(F)F)c(C(C)=O)s3)c2cc1OC | 4.16%
COc1ccc2ncn(-c3cc(O[C@H](C)c4ccccc4Cl)c(C(N)=O)s3)c2c1 | 11%
CCc1nccc2c1nc(-c1nonc1N)n2CC | -0.85%
CN(C)c1ccc2c(c1)/C(=C/Nc1ccc(S(N)(=O)=O)cc1)C(=O)N2 | 73.1%
COc1cc2ncn(-c3cc(OCc4cccs4)c(C(N)=O)s3)c2cc1OC | 27.2%
